ELG1 repair inh = ELG1-dependent DNA repair inhibition; HEK293T ELG1-luciferase reporter, luminescence, 16 h; DNA damage induced by 5-fluorouridine; Potency, µM (doses to about 46.1 µM), for inactives: top-dose activity change, negative = inhibition, most hits filed as inhibitors; hit rate 2.3% among 330,000; AID 504467; also: potency is read from the fitted curve at half-maximal effect; nearly all actives have a fitted effect of over 55% in size
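DMSO vehicle served as the neutral condition. Each well held 2,000 cells given 5-fluorouridine plus compound; after 16 hr at 37 °C/5% CO2, ONE-Glo was added and luciferase measured 30 min later.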
HT1080 IDH1KD tx = HT-1080 IDH1 knockdown cell toxicity (counter line). HT-1080 IDH1 knockdown viability, ATP luminescence, 48 h. Potency, µM (series often up to 46.1 µM), for inactives: at the top dose activity, negative = toxicity, usual class: cytotoxic. hit rate 2% among 360,000. AID 686971;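 also: potency is read from the fitted curve at half-maximal effect; 0% = DMSO wells and -100% = cell-free medium wells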
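Cytotoxicity counter-line: IDH1KD HT-1080, 48 h, CellTiter-Glo. Curves classed by r2, magnitude and activity.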
TDP1 cell noCPT = qHTS for Inhibitors of human tyrosyl-DNA phosphodiesterase 1 (TDP1): qHTS in cells in absence of CPT. DT40 Tdp1-/- hTDP1 cells, no CPT, ATP luminescence, 48 h. Potency, µM (series often up to 46.2 µM), for inactives: at the top dose activity change, negative = growth inhibition, hits mostly inhibitors. hit rate 15% among 420,000. AID 686978, 2013; also: potency is read from the fitted curve at half-maximal effect; nearly all actives have a fitted effect of over 55% in size
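Luminescent ATP content (CellTiter-Glo) served as the growth readout. Knockout chicken DT40 cells expressing human TDP1 were exposed to compounds without camptothecin for a minimum 48 hr at 37 °C.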
DT40 TDP1 CPT = growth inhibition of DT40 Tdp1-/-;hTDP1 cells with camptothecin (screen for TDP1 inhibitors); Potency, µM (titrated, usually from 46.2 µM), without a hit: at the highest dose activity change, negative = growth inhibition, most hits filed as inhibitors; hit rate 12% among 420,000; chicken DT40 Tdp1-/-;hTDP1 cells + 20 nM CPT, ATP luminescence, 48 h; also: potency is read from the fitted curve at half-maximal effect; nearly all actives have a fitted effect of over 55% in size
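Chicken DT40 Tdp1-/- cells stably complemented with human TDP1 were seeded at 400 cells/well in medium containing 20 nM camptothecin, exposed to pin-transferred compounds, and grown at 37 °C for at least 48 hr. Viability was read as ATP luminescence.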
IL-1B inflam inh = inhibitors of inflammasome signaling (IL-1 beta secretion); THP-1 LPS/ATP IL-1B secretion, AlphaLISA, 16 h; stronger effect = lower value; activity change, % at 57.5 µM; hit rate 4.7% among 360,000; in the data active = activity change below about -50%; inconclusive = mostly about -30% to -49%
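THP-1 cells pretreated 1 hr with compounds (up to 57.5 uM final), then stimulated with LPS (250 ng/mL final) plus ATP (1.25 mM final); secreted IL-1B measured by AlphaLISA after 16 hr, decreased signal indicating inhibition.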
HT1080NT lethal = kills 2HG-producing HT-1080-NT fibrosarcoma cells. HT-1080-NT fibrosarcoma viability, CellTiter-Glo ATP luminescence, 48 h. hit rate 1.6% among 360,000. Potency, µM (series often up to 46.1 µM), for the others: at the top dose activity, negative = less viability, most hits filed as cytotoxic;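 also: NT is the 2HG producing partner of a matched IDH1 knockdown line; potency is read from the fitted curve at half-maximal effect; 0% = DMSO-treated cells and -100% = media-only wells without cells; nearly all actives have a fitted effect of over 55% in size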
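Read-out is CellTiter-Glo luminescence after 10 minutes at room temperature, following 48 hours' compound treatment of HT-1080-NT cells (750 cells/well, RPMI, 5% FBS, 37 degrees C).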
Starred values were filed as active, the others as inactive; ? = inconclusive; . = not tested or not shown; [ ] = remark or other dose. Compounds with a hit are over-represented: about 19% of the library has one in this group of screens. Unless noted, calls follow the shape of the dose curve; as a rule, active = well fitted curve in the direction sought with a large enough effect; inconclusive = small, poorly fitted or top-dose-only effect, or another doubt; inactive = no such curve, though single readings can be large; an effect the other way counts as inactive or inconclusive. Unless noted, % is scaled to controls: 0 for no effect and ±100 for the full control effect.

SMILES	ELG1 repair inh	HT1080 IDH1KD tx	TDP1 cell noCPT	DT40 TDP1 CPT	IL-1B inflam inh	HT1080NT lethal
CCc1ccc(-c2cc(C)no2)cc1S(=O)(=O)N1CCN(C(=O)c2ccco2)CC1	?	-10.3%	20.6µM*	0.4%	-18.8	-26.8%
CCOc1ccc(CC(=O)N2CCc3cc(OC)c(OC)cc3C2COc2ccc3c(C)cc(=O)oc3c2)cc1 (stereo unspecified)	.	.	-9.7%	-25.1%	.	.
CCCCN1CC(Br)C(=O)NC1=O (stereo unspecified)	.	9.9%	18.4µM*	14.6µM*	-10.0	11.6%
Cn1c(=O)c2c(SCC(=O)N3CCc4ccccc43)nc(-c3ccccc3Cl)nc2n(C)c1=O	.	.	-2.0%	6.3%	.	.
Clc1cccc(Nc2ncnc3c2nc2n3CCCCC2)c1	.	.	9.2µM*	8.2µM*	.	.
O=C(NC1CCCc2c1cnn2-c1cc(F)cc(F)c1)c1ccccn1 (stereo unspecified)	.	-17.5%	-21.0%	?	-16.1	-7.9%
O=C(COC(=O)CSc1ccccc1)NC1CCS(=O)(=O)C1 (stereo unspecified)	.	0.5%	8.9%	-7.5%	9.3	5.0%
CN(C)c1ccc(Nc2ncnc3c2c(-c2ccccc2)cn3-c2cccc(Cl)c2)cc1	.	.	?	-15.3%	.	.
CCN(C1CCCCC1)S(=O)(=O)c1ccc(S(=O)(=O)NCc2ccncc2)cc1	?	?	9.2µM*	7.31µM*	?	?
O=C(O)Cc1cc(I)c(Oc2cc(I)c(O)c(I)c2)c(I)c1	.	.	0.3%	5.9%	.	.
O=C(Nc1ccc(O)cc1)c1cc2n(n1)C(C(F)(F)F)CC(c1ccco1)N2 (stereo unspecified)	-11.8%	?	7.31µM*	9.2µM*	12.5	?
COc1ccc2[nH]c3c(c2c1)CCN1C(=O)N([C@@H](C)C(=O)NCC2CCCO2)C(=O)[C@]31C (stereo partly specified)	-16.3%	0.8%	-7.6%	-4.8%	7.7	3.9%
CCCCCCCCOc1ccc(C2OC34CCCCC3C(C#N)(C#N)C2(C#N)C(=N)O4)cc1 (stereo unspecified)	10.4%	-1.3%	?	?	38.9	-12.6%
C=CCSc1nc2c(C(=O)OCC)nnn2c2ccccc12	-9.3%	-12.5%	9.2µM*	?	2.4	-8.1%
COc1ccc(N/C=C/C(=O)c2sc(-c3ccccc3)nc2C)cc1	-18.3%	?	20.6µM*	16.4µM*	-19.2	?
O=C(CCc1nc2ccccc2c(=O)[nH]1)N1CCN(c2ccccc2Cl)CC1	?	-0.5%	16.4µM*	20.6µM*	-4.1	6.2%
COc1cccc(OC)c1C(=O)Nc1cccc(C(C)=O)c1	?	0.3%	-2.5%	7.2%	-21.9	-5.0%
CN1C(=O)C2(Nc3ccccc3-c3nc4ccccc4n32)c2ccccc21 (stereo unspecified)	-13.2%	-4.9%	-27.8%	-19.9%	0.0	-4.7%
CCCC(=O)Nc1ccc(C2C(=O)c3ccccc3C2=O)cc1	?	-1.3%	?	16.4µM*	-18.9	-9.4%
OCC1OC(n2cnc3c(NCc4ccco4)ncnc32)C(O)C1O (stereo unspecified)	.	11.6µM*	2.06µM*	2.31µM*	?	11.6µM*
COc1ccc(CC(N)c2csc(NC(=O)CCc3ccccc3)n2)cc1 (stereo unspecified)	.	?	20.6µM*	23.1µM*	?	?
c1cnc2ccc(C(c3nnnn3C3CCCC3)N3CCN(c4nc5ccccc5s4)CC3)cc2c1 (stereo unspecified)	-27.9%	-11.2%	?	?	-53.0*	-3.6%
CC(=O)Nc1ccc(/C=C/c2ccccn2)cc1	.	.	-4.3%	-7.7%	.	.
CCOc1ccc(C(=O)Nc2c(C(=O)Nc3ccccc3F)oc3ccccc23)cc1OCC	.	.	-11.0%	-29.2%	.	.
COc1ccc(NC(=O)c2cc3ccccc3o2)cc1OC	?	21.4%	-17.6%	-11.6%	-16.5	?
SMILES	ELG1 repair inh	HT1080 IDH1KD tx	TDP1 cell noCPT	DT40 TDP1 CPT	IL-1B inflam inh	HT1080NT lethal
COc1ccccc1N1CCN(c2ccc(-c3nc(-c4ccccc4C)no3)cc2[N+](=O)[O-])CC1	.	.	9.8%	0.1%	.	.
CNc1cncc(-c2cccnc2)n1	.	1.8%	-0.1%	-4.1%	-0.6	?
C[C@@H]1CCCCO[C@@H](CN(C)C(=O)c2ccncc2)[C@@H](C)CN([C@H](C)CO)C(=O)c2cc(NC(=O)Cc3ccccc3)ccc2O1	.	0.5%	-7.1%	-2.5%	-12.1	1.7%
Cc1cccc(-n2ncc(C(=O)N3CCN(c4ccc(C)cc4C)CC3)c2C2CCN(C(=O)OC(C)(C)C)CC2)c1	.	.	-18.9%	?	.	.
CCc1nc2c(OCCOc3ccc(F)cc3)cccn2c1N(C)C(=O)c1ccc(C)cc1	.	0.5%	14.6µM*	?	-60.5*	-9.0%
N#CCSc1nc(-c2ccccc2)c2cc(Cl)ccc2n1	?	0.0%	0.0%	-0.7%	7.3	-1.9%
CCCC(=O)Nc1ccc2nc(SCCOc3ccccc3)sc2c1	.	.	?	-16.7%	.	.
CCc1ccc(CNC(=O)c2cccc(-n3c(C)nc4cccnc43)c2)cc1	.	.	16.4µM*	13µM*	.	.
CC(C)(C)c1ccc(OCC(=O)NCc2ccco2)c(Br)c1	?	?	23.1µM*	-92.4%	-26.7	?
Cc1cc2oc(C(=O)N(Cc3ccco3)Cc3ccccc3Cl)c(C)c2cc1C	.	.	14.6µM*	?	.	.
COc1cc(CNCc2cc3cc(C)ccc3nc2-c2ccc(F)cc2)cc(OC)c1OC	.	.	-14.0%	-13.0%[9.04 µM]	.	.
O=C(NCCN1CCN(c2ccccc2)CC1)c1cccn2c(=O)c3cc(Cl)ccc3nc12	-11.8%	-3.9%	18.4µM*	?	20.2	13.0%
CCOCCCNC(=S)NNC(=O)CCn1nc(C)c(Br)c1C	-2.3%	2.51µM*	-12.0%	1.7%	0.0	0.891µM*

High-throughput results from PubChem BioAssay.
